# Compound activity deposited in PubChem by National Center for Advancing Translational Sciences (NCATS).
# Shown are actives, neighbours in structure and some others; about 13% of the full set was active somewhere.
# HCMV inh – inhibitors of human cytomegalovirus; 410,000 compounds, 4.5% hits; HFF cells, HCMV-luciferase reporter, 72 h; active compounds read low; activity change, negative = inhibition, % at 57.5 µM; in the data active = activity change below about -60%; inconclusive = no clear call, values can overlap the other calls; inactive = above about -39%
#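 Two-dose cell screen: HFF monolayers treated with compounds and infected with luciferase-expressing HCMV at 1 PFU/cell, 72 h at 37C, then lysed for luciferase measurement.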
# Pf growth 96h – inhibits malaria parasite growth, 96 h; P. falciparum luciferase reporter growth, 96 h; Potency, µM (titrated, usually from 28.7 µM), for the others: at the top dose activity change, negative = inhibition, most hits filed as inhibitors; 320,000 compounds, 6.9% hits; also: potency is read from the fitted curve at half-maximal effect
#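 Readout is luminescence from an integrated firefly luciferase in P. falciparum. Red cells, 2% hematocrit and 0.05% parasitemia final, were cultured with compound through two parasite generations (96 hours) at 37 C, 5% CO2.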
# HCV inh – HCV inhibition | Huh7.5.1 HCVcc-Cre infection, luciferase reporter, 44 h | Potency, µM (highest dose often 41.8 µM), for inactives: top-dose activity change, negative = inhibition, most hits filed as inhibitors | 340,000 compounds, 3.4% hits; also: potency is read from the fitted curve at half-maximal effect
#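 Compounds are dispensed onto cells plated 4 h earlier at 1,000 per well, with HCVcc-Cre virus (about 0.5 moi) added next. Following 44 h of culture, luminescent signal is measured for 15 sec after 15 min with substrate at room temperature.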
# Pf growth 48h – P. falciparum growth inhibition at 48 hours (one generation); P. falciparum luciferase growth in erythrocytes, 48 h; Potency, µM (titrated, usually from 28.7 µM), inactives show at the highest dose activity change, negative = inhibition, most hits filed as inhibitors; 310,000 compounds, 5.9% hits; also: potency is read from the fitted curve at half-maximal effect
#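 First compound was added to culture medium, then infected red cells at 0.1% parasitemia and 2% hematocrit (final). After incubation at 37 C under 5% CO2, luciferase detection reagent was dispensed and light output recorded.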
# Active calls of the source: *; ? = inconclusive; . = not tested or not shown; [ ] = remark or other dose. Unless noted, calls follow the shape of the dose curve; as a rule, active = well fitted inhibition curve with a large enough effect; inconclusive = small, poorly fitted or top-dose-only effect, or another doubt; inactive = no such curve, though single readings can be large or run the other way. % is scaled to controls: 0 for no effect and ±100 for the full control effect.
SMILES,HCMV inh,Pf growth 96h,HCV inh,Pf growth 48h
CC1CCCCN1C(=S)NC(=O)c1ccco1 (centres undefined),29,-22%,10%,-12%
COc1ccc(OCC(=O)Nc2ccc3c(c2)nc(CN2CCCC2)n3C)cc1,3,.,?,-22%
O=c1c2c([nH]c3ccccc13)CCCCC2,-19,1.7µM*,-20%,1.7µM*
COc1ccc(-c2noc(COc3cc(C)ccc3C)n2)cc1OC,-2,.,.,.
Cc1ccccc1OCCSc1nc2ccc(NC(=O)c3cccc(F)c3)cc2s1,-33,.,.,.
COc1cc(C2=Nc3ccc(Br)cc3C(c3ccccc3)N2CC(=O)NN)cc(OC)c1OC (centres undefined),?,?,15%,8.3µM*
Cc1nnc(SCC(=O)NN2C(=O)NC3(CCCCC3)C2=O)s1,-62*,-13%,32%,4%
CC(C)c1ccc(NC(=O)C(Cc2ccccc2)NS(=O)(=O)c2ccc3c(c2)oc(=O)n3C)cc1 (centres undefined),-24,.,.,.
COCc1nc2ccccc2n1Cc1ccccc1,82,?,16%,30%
CCOC(=O)c1c(NC(=O)c2cccs2)sc(C(=O)N(C)C)c1C,-21,-10%,13µM*,.
COc1ccc(-c2cc(=O)c3c(OC)c(OC)c(OC)cc3o2)cc1,7,12µM*,-28%,?
COc1ccccc1OCC(=O)OCC(=O)NCCN1C(=O)CSC1=O,-4,16%,21%,52%
COc1cc(/C=N/NC(N)=S)cc(Br)c1OCc1ccccc1F,?,23%,8.9µM*,14%
Cc1ccc(CN2CCc3c(OCc4ccc(F)cc4)cccc3C2=O)cc1,-81*,?,?,?
O=C(OCCCCN1C(=O)c2ccccc2C1=O)c1n[nH]c2ccccc12,-5,13µM*,?,?
Cc1oc(-c2ccc(Cl)cc2)nc1CS(=O)CC(=O)NCc1ccc(Cl)cc1 (centres undefined),-13,.,.,.
Brc1ccccc1C1=Nn2c(nnc2-c2ccccc2)SC1,-36,8.3µM*,-3%,?
c1ccc(-c2ccc(C3=Nn4c(Cn5nnc6ccccc65)nnc4SC3)cc2)cc1,-27,9.3µM*,-65%,?
Cc1ccc(C2(c3noc(CN4CCC(C(=O)N5CCOCC5)CC4)n3)CCCC2)cc1,-21,25%,-23%,?
CCc1ccccc1NC(=O)N[C@@H](C)C(=O)OC,-10,3%,16%,14%
COc1ccc2c(c1)C(=O)[C@H](O)[C@@H](c1ccc(OC)c(Br)c1)O2,-37,2.1µM*,0%[8.37 µM],3.7µM*
Cc1cccn2c(=O)c3cc(C#N)c(=N)n(CCCN4CCOCC4)c3nc12,-38,.,-18%,.
Cc1[nH]n(-c2ccccc2)c(=O)c1-c1cccc(Cl)c1,-30,1.5µM*,-3%,1.7µM*
O=C(CN1CCOCC1)Nc1ccc(S(=O)(=O)N2CCCCCC2)cc1,-82*,.,8%,-22%
COC(=O)C1=C(c2ccccc2OCc2ccccc2)C[C@@H]2CC[C@H]1N2C(=O)NCc1ccc(OC)c(OC)c1,-28,?,?,13µM*
SMILES,HCMV inh,Pf growth 96h,HCV inh,Pf growth 48h
CCn1c(SCC(=O)c2c(N)n(C3CC3)c(=O)[nH]c2=O)nnc1-c1ccccc1OC,1,8.3µM*,13%,?
C=CCC(CC=C)(CNC(=O)C(=O)Nc1cc(C)ccc1OC)c1ccc(OC)c(OC)c1,9,.,.,.
Fc1ccc(-c2cc3nc(-c4ccccc4)cc(N4CCOCC4)n3n2)cc1,-15,65%,?,.
Cc1cc(NC(=O)Cn2c(=O)nc(-c3ccccc3F)c3cc(Cl)ccc32)ccc1Br,-1,.,.,.
CCOC(=O)CN1CC23C=CC(O2)C(C(=O)NCc2cccs2)C3C1=O (centres undefined),9,?,-1%,.
CCOC(=O)c1c(NC(=O)c2cccs2)sc(C)c1CC,-38,?,8.9µM*,?
COC(=O)c1scc(-c2ccc(C)cc2)c1S(=O)(=O)N1CCN(c2ccc(OC)cc2)CC1,-20,.,.,.
c1ccc(-c2ccc(C(c3ccccc3)n3ccnc3)cc2)cc1 (centres undefined),2,4.8µM*,?,2.1µM*
CCc1ccn2cc(-c3ccc4c(c3)OCO4)nc2c1,-78*,130%,?,12%
COc1ccc(CC(=O)NCC2CCCN(Cc3cccc(C(F)(F)F)c3)C2)cc1 (centres undefined),7,159%,22%,0%
COc1cccc(-n2c(=O)c3sc4ccccc4c3n(CC(=O)Nc3ccc(F)cc3F)c2=O)c1,-70*,.,.,.
COc1ccc(N=c2cc(-c3ccc(O)cc3)oc3ccccc23)cc1,-26,?,?,3.3µM*
COc1ccc(-c2cc(=Nc3ccc(C)cc3)c3ccccc3o2)cc1,-12,6.6µM*,?,?
CCOC(=O)c1ccc2c(c1)n(CCCS(=O)(=O)[O-])c(/C=C/c1ccc(Cl)cc1)[n+]2CC,?,?,?,9.3µM*
O=C(CSc1nnc(CN2CCOCC2)n1-c1ccc(Cl)cc1)N1CCc2ccccc21,-12,.,2%,.
CCOC(=O)c1c(C)oc2nc(C)nc(NCCc3ccc(OCC)cc3)c12,-36,.,.,.
C#C[C@]1(O)CC[C@H]2[C@@H]3CCc4cc(OC5CCCC5)ccc4[C@H]3CC[C@@]21C,116,?,0.63µM*,-17%
COC(=O)c1ccc(NC(=O)CN2CCN(c3ccccc3C)CC2)cc1,-26,9.3µM*,?,16%
CC1(C)CC(=O)C2=C(C1)NC1=C(C(=O)c3ccccc31)C2c1cc([N+](=O)[O-])ccc1O (centres undefined),0,-18%,-16%,?
CCOC(=O)C1CCN(c2ncnc3c2nc2n3CCCCC2)CC1,61,.,.,.
Cc1ccc2nc3c(cc(C(N)=S)c(=N)n3CCCOC(C)C)c(=O)n2c1,-19,1.5µM*,25µM*,12µM*
Cc1ccc(C)c(NCCCCCCCC(=O)O)c1,-16,.,.,.
CC(=O)c1cccc(-n2c(=O)c3c4c(sc3n(Cc3ccccc3Cl)c2=O)CN(C(C)=O)CC4)c1,-1,.,.,.
CC(C)Nc1nc(NC(C)C)nc(OCCOC(=O)c2ccccc2)n1,-2,?,?,-26%
COCCCNc1ncnc2c1c(-c1ccccc1)cn2-c1ccc(C)c(Cl)c1,-17,.,.,.
Cc1ccc(NC(=O)CN(C)S(=O)(=O)c2cccc3cccnc23)cc1C,-1,13µM*,?,15%
CN1C(=O)c2ccccc2Sc2ccc(NC(=O)N3CCN(c4ccc(F)cc4)CC3)cc21,-97*,.,.,.
O=C(Nc1ccc(N2CCN(C(=O)c3ccccc3F)CC2)cc1)c1cncc(Br)c1,-90*,?,?,?
